Screening data (PubChem)
An excerpt weighted towards active compounds, which were near 2.6% of everything screened.
CRFR2-BP antag = blocks CRF-induced signaling of the CRF-BP/CRF-R2 complex; HEK293 CRF-R2/CRF-BP, CRF-induced calcium fluorescence; inhibition, % at 11.8 µM; 350,000 compounds, 0.59% hits;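 active = inhibition of the ligand-induced calcium signal above about 50% at the single tested concentration, limit read from the data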
PHOSPHO1 block = PHOSPHO1 (human) inhibition | recombinant PHOSPHO1, absorbance phosphatase assay | inhibition, % at 13.3 µM | 290,000 compounds, 1.1% hits | AID 1565; in the data active = inhibition above about 60%
PABP FP inh = blocks human PABP binding to poly(A) RNA; fluorescence polarization; inhibition, % at 35 µM; 290,000 compounds, 1% hits;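 also: calls also rest on retests at 20 µM and on dose response follow-up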
Target sequence (P11940 whole entry, looked up): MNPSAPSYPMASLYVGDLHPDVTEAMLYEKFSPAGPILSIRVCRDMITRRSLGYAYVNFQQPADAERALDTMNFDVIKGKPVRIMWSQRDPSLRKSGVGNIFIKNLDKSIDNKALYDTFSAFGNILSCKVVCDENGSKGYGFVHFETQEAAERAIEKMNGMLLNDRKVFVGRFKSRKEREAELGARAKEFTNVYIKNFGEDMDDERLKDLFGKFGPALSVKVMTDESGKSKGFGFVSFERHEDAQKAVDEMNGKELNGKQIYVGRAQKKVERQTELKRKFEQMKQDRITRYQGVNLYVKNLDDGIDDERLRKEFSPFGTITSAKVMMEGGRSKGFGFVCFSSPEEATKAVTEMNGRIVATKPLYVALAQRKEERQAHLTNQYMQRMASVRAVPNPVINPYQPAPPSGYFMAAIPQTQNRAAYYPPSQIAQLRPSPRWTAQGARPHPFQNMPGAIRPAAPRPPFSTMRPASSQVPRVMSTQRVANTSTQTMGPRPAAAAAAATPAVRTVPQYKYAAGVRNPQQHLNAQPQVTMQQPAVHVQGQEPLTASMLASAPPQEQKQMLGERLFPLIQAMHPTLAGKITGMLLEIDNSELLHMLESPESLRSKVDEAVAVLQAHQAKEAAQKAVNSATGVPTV
PABP1 MLLE inh = inhibitors of microRNA-mediated deadenylation, human PABP1 MLLE binding; GST-MLLE / FITC-PAM2 fluorescence polarization; inhibition, % at 20 µM; 360,000 compounds, 0.36% hits; AID 588489; in the data active = inhibition above about 35%, passing the limit was not always enough;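 also: plate controls were DMSO wells with GST-MLLE for no effect and wells lacking GST-MLLE protein for full effect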
eIF4H inh = inhibitors of RNA binding by human eIF4H | Q15056 | eIF4H fluorescence polarization binding assay | inhibition, % at 35 µM | 290,000 compounds, 0.94% hits | AID 2012;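 also: calls also rest on retests at 20 µM and on dose response follow-up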
* = called active by the depositor; / = not tested or not shown. Unless noted, no rule for the calls is given here.

SMILES	CRFR2-BP antag	PHOSPHO1 block	PABP FP inh	PABP1 MLLE inh	eIF4H inh
Cc1ccc(C(=O)n2cnnc2N)cc1	2	-15	0	-14	-10
CC(=O)Nc1ccc(Oc2sc(C(=O)c3ccccc3)c(N)c2C#N)cc1	6	20	2	11	2
COc1ccc(NC(=S)NCc2cccnc2)cc1	92*	-7	4	-26	-6
Cc1ccc(NC(=O)c2cc3ccccc3oc2=O)cc1S(=O)(=O)N(C)C	-3	-27	64*	5	0
N#CCCN1CCN(C(=S)c2ccc(-c3cc(Cl)ccc3Cl)o2)CC1	37	74*	13	15	25
COc1cccc(C2CC(c3cccs3)=NN2C(=O)c2ccco2)c1O (stereo not drawn)	67*	2	-7	4	-6
CCOc1ccc(NC(=O)C2CCCCN2S(=O)(=O)c2ccccc2)cc1 (stereo not drawn)	14	89*	-5	2	-2
Cc1cc(C(=O)OCC(=O)N2CC(=O)Nc3ccccc32)c(C)n1-c1ccccc1	-24	6	68*	4	3.7*
Cc1ccccc1Cn1ccc(NC(=O)c2cc3ncc(Br)cn3n2)n1	66*	-1	-11	-2	53*
COCCNC(=S)N(c1ccccc1)C(C)C	2	15	70	-13	2.5*
CC(=O)C1=C(C)NC(=S)NC1c1cc([N+](=O)[O-])ccc1O (stereo not drawn)	100*	4	0	-128	-6
O=C(N/C(=C/c1cccs1)C(=O)N1CCOCC1)c1cccs1	13	60*	-3	-4	-1
COC(=O)c1[nH]c2ccccc2c1NC(=O)C(C)N1CCN(C(=O)c2ccco2)CC1 (stereo not drawn)	7	72*	-13	-14	-8
O=C(C1CC(c2cccc(Br)c2)=NO1)N1CCc2ccccc2C1 (stereo not drawn)	-8	0	-4	-1	53*
Cc1cc(NC(=O)CSc2nnc(-c3cccc(F)c3)n2N)no1	-7	/	/	-16	/
COC(=O)C1=C(O)/C(=C\c2ccc(O)c(OC)c2)N=C1C	9	22	83*	-35	56*
Cc1ccc(-c2nn(C)c(=O)c3ccccc23)cc1CO	69*	8	2	-13	-3
CCCCN(C=O)c1c(CC)nc2ccc(C(=O)Nc3cc(-c4ccccc4)ccc3OC)cn12	/	/	/	-7	/
CCn1c2ccccc2nc2cc3c(cc21)c(Cl)c(=O)c1ccccc13	-10	/	/	24	/
N#CC(=C=[N-])c1nc2ccccc2nc1-[n+]1cccc(NC(=O)c2ccccc2)c1	7	-6	16	-6	22
CCCc1cc(=O)[nH]c(SCC(=O)Nc2ccc3ccccc3c2)n1	-2	/	/	-1	/
CSc1nc(N)nc(SCC(=O)c2ccccc2)c1C#N	-9	20	3	-32	-1
COc1cc(CCN(C(C)=O)C2C(=O)Nc3ccccc3N=C2c2ccc3c(c2)OCO3)cc(OC)c1 (stereo not drawn)	/	/	/	16	/
CCOC(=O)N1CCN(c2ccc(O)cc2)CC1	-38	63*	-2	8	-9
O=C(NCc1ccccc1Cl)c1ccc2nc([C@@H]3O[C@H](CO)[C@@H](O)[C@H]3O)[nH]c2c1	/	/	/	9	/
SMILES	CRFR2-BP antag	PHOSPHO1 block	PABP FP inh	PABP1 MLLE inh	eIF4H inh
COc1ccccc1NC(=O)COC(=O)CCn1c(C)csc1=O	-3	/	/	10	/
Cc1cnc2ccc(F)cc2c1	/	/	/	10	/
O=C(Nc1cccnc1)Nc1cccc(F)c1	2	/	3	1	-2
COc1ccc(CCNC2=CC(=O)CCC2)cc1OC	/	/	/	-4	/
COc1ccc(NC(=O)C/C(C)=N/NC(=O)C(=O)Nc2cccc(Cl)c2C)c(OC)c1	-11	59	0	1	-2
O=C(Nc1nnc(C2CC2)s1)C1CCCO1 (stereo not drawn)	23	52	69	-8	0.7*
COc1ccc(S(=O)(=O)N(C)C[C@H]2OCc3cnnn3CCCC(=O)N([C@@H](C)CO)C[C@H]2C)cc1	-11	/	/	17	/
N/C(=N\OCC(=O)Nc1ccccc1)c1nonc1N	69*	-8	-1	1	0
O=c1cc(-c2ccccc2Cl)oc2ccc([N+](=O)[O-])c(O)c12	-4	-4	-6	-2	11
Nc1ccccc1NC1=CC(=O)CC(c2ccccc2)C1 (stereo not drawn)	/	-10	-7	/	4
COc1ccc(N2CCN(C(=O)CCS(=O)(=O)c3ccc4c(c3)NC(=O)CO4)CC2)cc1	56*	-5	-4	-21	-8
Cc1ccc(-c2csc3ncnc(SCc4ccc(C(=O)O)cc4)c23)cc1	-15	20	86	-11	95*
COc1ccc(N2C(=O)CC(Sc3ncn[nH]3)C2=O)c(OC)c1 (stereo not drawn)	-3	92*	5	34	-9
CN(CC(=O)Nc1ccc(F)cc1)CC(=O)Nc1ccc(F)c(F)c1F	5	17	4	-2	-13
COc1ccc(C(=O)c2ccc(OC)c3cccc(O)c23)cc1OC	-15	83*	10	12	-8
COc1ccc2c(C)cc(SCn3nnc4ccccc4c3=O)nc2c1	53*	1	15	5	-15
COc1ccc2c(c1)/C(=C/c1cc(OC)c(OC)c(OC)c1)C(=O)N2	106*	/	/	18	/
Cc1cccc(C)c1NC(=O)CCCSc1nnc(-c2ccco2)o1	-16	/	/	-24	/
CN(C)CCNc1ncnc2c1ncn2[C@H]1CN(Cc2ccncc2)C[C@@H](CO)O1	/	/	/	-2	/
N#C/C(=C\C=C\c1ccccc1[N+](=O)[O-])C(=O)NCc1ccccc1	-16	-1	4	9	8
CCN1/C(=C\C=C2\C(=O)N(C)C(=S)N2C)Sc2ccccc21	-29	-18	-6	-49	44
CCOC(=O)CC1=C(C(=O)OCC)C(c2ccc(OC)cc2OC)C(C#N)=C(N)O1 (stereo not drawn)	-3	6	41	10	60
CN(C)c1ccc(C(=S)N2CCOCC2)cc1Br	11	101*	4	33	2
Oc1ccc(CNc2ccccc2)c2cccnc12	15	51	3	41*	20
CN(CCc1ccccc1)c1cc2c(c3c1ccn3C)C1CCC2C1 (stereo not drawn)	/	/	/	1	/
SMILES	CRFR2-BP antag	PHOSPHO1 block	PABP FP inh	PABP1 MLLE inh	eIF4H inh
CCOC(=O)c1ccc2c(c1)n(CC)c(C)[n+]2CC	-4	19	47	-125	-5
COC(=O)C1CC(Cl)CN1c1ncc(C(F)(F)F)cc1Cl (stereo not drawn)	52*	-7	2	1	-5
CCOc1ccc(-c2nnc(SCc3nc4ccccc4[nH]3)n2N)cc1	-3	76*	-3	-110	-5
Cc1ccc(S(=O)(=O)Nc2nc(C)c(C(=O)Nc3ccccc3)s2)cc1	14	-9	19	10	5
NN1C(=O)/C(=C\c2ccco2)SC1=S	11	51	91*	19	106*
Cc1ccccc1Nc1nc(CSc2nnc(-c3ccoc3C)n2C)cs1	-7	69*	4	-58	-5
